# Measurements as given in PubChem BioAssay (Tox21).
# Unmarked numbers belong to inactive results. Results filed as inconclusive are left out. Entries that show only a call come without a potency. Calls of active or inactive are those of the source. Unless noted, the call rests on the fitted dose curve; in most records, active means well fitted curve in the direction sought with a large enough effect in the repeat runs; inconclusive means weak or mixed curves; inactive means no such curve, though single readings can be large; an effect the other way counts as inactive or inconclusive.
# Key:
# [1] = qHTS assay to identify small molecule HDAC inhibitors (AID 1259364);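 further: wild-type HCT-116 cells with endogenous class I/II HDAC activity; top concentration of the series differs between compounds; nearly all actives have a fitted effect of over 45% in size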
# Outline: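 Cells (HCT-116, wild type) are seeded at 1,500 per well, incubated overnight, treated with compound in DMSO for 2 hr, then developed with HDAC-Glo I/II reagent for 30 min at room temperature.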
# [2] = qHTS assay to identify small molecule HDAC inhibitors - cell viability counter screen (AID 1259365); further: series mostly up to about 92 µM; nearly all actives have a fitted effect of over 50% in size
# Outline: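 After overnight seeding at 1,500 cells per well, wild-type HCT-116 cultures took up compounds in DMSO for 2hr at 37 C. Viable cell content came from luminescence with CellTiter-Glo.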
# [3] = qHTS assay to identify small molecule agonists of the sonic hedgehog signaling (Shh) pathway - cell viability counter screen (AID 1259366); further: nearly all actives have a fitted effect of over 50% in size
# Outline: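 Same-well cytotoxicity read. Gli1-Luc reporter 3T3 cells; compounds 24hr, 37C/5% CO2; CellTiter-Fluor fluorescence.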
# [4] = qHTS assay to identify small molecule antagonists of the sonic hedgehog signaling (Shh) pathway - cell viability counter screen (AID 1259367); further: nearly all actives have a fitted effect of over 55% in size
# Outline: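 Conditioned medium drove Shh signaling in 3T3 Gli1-Luc cells exposed to compounds at 37C and 5% CO2. Viability was determined from CellTiter-Fluor fluorescence, with reagent incubated 1 hr after 23 hr of treatment.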
# [5] = qHTS assay to identify small molecule agonists of the sonic hedgehog signaling (Shh) pathway (AID 1259368; calls by dose curve;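 further: NIH/3T3-derived 3T3Gli1-Luc cells carrying a stable Gli1-driven firefly luciferase reporter; series mostly up to about 92 µM; nearly all actives have a fitted effect of over 15% in size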)
# Outline: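 Cells of a mouse NIH/3T3 clone stably expressing luciferase under the Gli1 transcriptional response element are exposed to test chemicals for 24 hr at 37 C. Pathway activation is detected as a rise in luminescence.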
# [6] = molecular target: Estrogen receptor beta (Homo sapiens) (UniProt Q92731); test: qHTS assay to identify small molecule agonists of the estrogen receptor beta (ER-beta) signaling pathway (AID 1259377; active means well fitted activation curve with a large enough effect in the signal ratio in the repeat runs, not every such curve was filed as active; the % refers to the signal ratio)
# Outline: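 Read-out: beta-lactamase FRET fluorescence. Cell line: ER-beta-UAS-bla HEK293T in 2% charcoal-stripped FBS. Exposure: 16 hr at 37C. Substrate step: 2 h at room temperature.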
# [7] = molecular target: Estrogen receptor beta (Homo sapiens) (UniProt Q92731); test: qHTS assay to identify small molecule antagonists of the estrogen receptor beta (ER-beta) signaling pathway (AID 1259378; active means well fitted inhibition curve with a large enough effect in the signal ratio in the repeat runs, not every such curve was filed as active; the % refers to the signal ratio)
# Outline: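 ER-beta-UAS-bla HEK293T (GripTite) cells in 2% charcoal-stripped FBS medium were preincubated 6 hr at 37C, dosed with compound, then stimulated with 1 nM E2 (final) for 16 hr; beta-lactamase reporter read by B/G FRET fluorescence after 2 hr substrate loading.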
# [8] = qHTS assay to identify small molecule antagonists of the estrogen receptor beta (ER-beta) signaling pathway - cell viability counter screen (AID 1259382); further: series mostly up to about 92 µM; nearly all actives have a fitted effect of over 55% in size
# Outline: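 Cytotoxicity counter screen multiplexed with the beta-lactamase antagonist assay: GripTite HEK293T ER-beta-bla cells were treated 16 hr with test chemicals in the presence of 1nM 17-beta-estradiol, and viability was measured by CellTiter-Glo.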
# [9] = molecular target: Estrogen receptor (Homo sapiens) (UniProt P03372); test: qHTS assay to identify small molecule agonists of the estrogen receptor alpha (ER-alpha) signaling pathway in the presence of an antagonist (AID 1259383; calls by dose curve; further: top concentration of the series differs between compounds; nearly all actives have a fitted effect of over 15% in size)
# Outline: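 Agonist-mode confirmation in the presence of the ER antagonist ICI-182,780 at 10.0nM final. Breast-derived VM7Luc4E2 reporter cells were exposed to compounds for 22hr, and ERE-driven luciferase was quantified by luminescence.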
# [10] = qHTS assay to identify small molecule agonists or antagonists of the thyroid stimulating hormone receptor (TSHR) signaling pathway - wild type cell line counter screen (AID 1259384; calls by dose curve)
# Outline: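 Wild-type HEK293 cells were plated 18 h at 37 C/5% CO2, pin-dosed with compound plus Ro20-1724 medium, held 30 min at room temperature, then given cAMP-d2 and anti-cAMP-cryptate; fluorescence was read after 1 h. Fifteen concentrations, triplicate.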
# [11] = molecular target: Thyrotropin receptor (Homo sapiens) (UniProt P16473); test: qHTS assay to identify small molecule antagonists of the thyroid stimulating hormone receptor (TSHR) signaling pathway (AID 1259385; calls by dose curve; further: nearly all actives have a fitted effect of over 20% in size)
# Outline: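 TSHR-HEK293 cells were plated and held 18 h at 37C/5% CO2, then given compound plus Ro20-1724 and stimulated with TSH at 1.5 ng/mL final. After 30 min at room temperature, cAMP was detected with cAMP-d2/anti-cAMP-cryptate (1 h) by fluorescence.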
# [12] = qHTS assay to identify small molecule agonists of the androgen receptor (AR) signaling pathway in the presence of an antagonist - cell viability counter screen (AID 1259379);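 further: MDA-kb2 human breast cancer cells carrying an MMTV luciferase reporter; series mostly up to about 92 µM; nearly all actives have a fitted effect of over 25% in size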
# Outline: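 Cytotoxicity is assessed by CellTiter-Fluor in MDA-kb2 cells carrying an MMTV-driven luciferase reporter. Cells receive 3.0uM nilutamide plus compounds at 15 concentrations and incubate 16 hr at 37C without CO2 before fluorescence reading.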
# [13] = molecular target: Androgen receptor (Homo sapiens) (UniProt P10275); test: qHTS assay to identify small molecule antagonists of the androgen receptor (AR) signaling pathway using the MDA cell line in the presence of 0.5 nM R1881 (AID 1259243); further: nearly all actives have a fitted effect of over 50% in size
# Outline: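 Stably transfected MDA-kb2 cells express luciferase from an MMTV promoter bearing both AR and GR response elements. Compounds plus 0.5 nM R1881 (final) were incubated 16 hr at 37C without CO2, then luminescence measured.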
# [14] = qHTS assay to identify small molecule agonists of the estrogen receptor beta (ER-beta) signaling pathway - cell viability counter screen (AID 1259380); further: nearly all actives have a fitted effect of over 30% in size; further: potency means the concentration at half of the fitted maximal effect
# Outline: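 Cytotoxicity is measured in parallel with the reporter screen: after 16 hr compound exposure at 37C and a 2 hr LiveBLAzer step, CellTiter-Glo is added to the same ER-beta-UAS-bla HEK293T wells and luminescence read after 30 min.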
# [15] = molecular target: Androgen receptor (Homo sapiens) (UniProt P10275); test: qHTS assay to identify small molecule agonists of the androgen receptor (AR) signaling pathway in the presence of an antagonist (AID 1259381; calls by dose curve; further: nearly all actives have a fitted effect of over 15% in size)
# Outline: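 Agonist-mode confirmation screen: human MDA-kb2 cells stably expressing luciferase under an MMTV promoter bearing AR and GR response elements, co-treated with 3.0uM nilutamide (final). Luminescence measured after 16hr compound incubation.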
# [16] = qHTS assay to identify small molecule agonists of the estrogen receptor alpha (ER-alpha) signaling pathway in the presence of an antagonist - cell viability counter screen (AID 1259386);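 further: series mostly up to about 92 µM; cells exposed to compounds for 22 h at 37 °C before the viability read; nearly all actives have a fitted effect of over 30% in size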
# Outline: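 Cytotoxicity was measured in parallel with the ERE-luciferase agonist screen, in the same wells. The cells were VM7Luc4E2, which endogenously express ER-alpha, and treatment was with compounds plus 10.0nM ICI-182,780 for 22hr.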
# [17] = molecular target: Estrogen receptor (Homo sapiens) (UniProt P03372); test: qHTS assay to identify small molecule antagonists of the estrogen receptor alpha (ER-alpha) signaling pathway using the BG1 cell line in the presence of 0.1 nM 17-beta-estradiol (AID 1259244); further: nearly all actives have a fitted effect of over 50% in size
# Outline: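 Antagonist mode: compounds in DMSO are pinned onto VM7Luc4E2 reporter cells, 0.1 nM final 17beta-estradiol is added, and after 22 h at 37C luciferase luminescence is measured with ONE-Glo.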
# [18] = qHTS assay to identify small molecule antagonists of the sonic hedgehog signaling (Shh) pathway (AID 1259369; calls by dose curve; further: nearly all actives have a fitted effect of over 45% in size)
# Outline: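 Cells are plated and held 4hr at 37 C, compounds (DMSO) are pinned in, conditioned medium is added to stimulate the pathway, and after 24hr luciferase reagent is added for 30min before luminescence is read.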
# Chain of Thyrotropin receptor (Homo sapiens) (P16473 whole entry, looked up): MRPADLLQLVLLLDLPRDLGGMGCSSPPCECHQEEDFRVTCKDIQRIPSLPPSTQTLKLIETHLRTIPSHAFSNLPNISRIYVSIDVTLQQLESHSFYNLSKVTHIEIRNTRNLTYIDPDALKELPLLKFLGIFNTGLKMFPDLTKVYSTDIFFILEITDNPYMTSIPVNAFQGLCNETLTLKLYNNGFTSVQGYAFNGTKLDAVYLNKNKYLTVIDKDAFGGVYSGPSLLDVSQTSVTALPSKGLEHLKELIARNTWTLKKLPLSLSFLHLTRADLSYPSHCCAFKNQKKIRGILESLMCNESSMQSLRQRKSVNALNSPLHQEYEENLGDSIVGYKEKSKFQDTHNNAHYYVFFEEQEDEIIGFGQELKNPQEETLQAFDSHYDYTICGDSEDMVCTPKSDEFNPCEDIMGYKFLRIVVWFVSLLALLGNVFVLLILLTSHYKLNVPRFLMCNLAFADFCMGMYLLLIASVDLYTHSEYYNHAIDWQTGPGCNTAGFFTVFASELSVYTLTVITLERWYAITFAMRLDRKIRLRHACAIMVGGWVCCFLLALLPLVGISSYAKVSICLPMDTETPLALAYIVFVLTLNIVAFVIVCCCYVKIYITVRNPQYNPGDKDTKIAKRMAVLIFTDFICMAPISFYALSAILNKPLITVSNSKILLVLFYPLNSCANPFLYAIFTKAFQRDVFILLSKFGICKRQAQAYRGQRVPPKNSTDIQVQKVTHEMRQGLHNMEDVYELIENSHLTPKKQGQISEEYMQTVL
# Chain of Estrogen receptor beta (Homo sapiens) (Q92731 whole entry, looked up): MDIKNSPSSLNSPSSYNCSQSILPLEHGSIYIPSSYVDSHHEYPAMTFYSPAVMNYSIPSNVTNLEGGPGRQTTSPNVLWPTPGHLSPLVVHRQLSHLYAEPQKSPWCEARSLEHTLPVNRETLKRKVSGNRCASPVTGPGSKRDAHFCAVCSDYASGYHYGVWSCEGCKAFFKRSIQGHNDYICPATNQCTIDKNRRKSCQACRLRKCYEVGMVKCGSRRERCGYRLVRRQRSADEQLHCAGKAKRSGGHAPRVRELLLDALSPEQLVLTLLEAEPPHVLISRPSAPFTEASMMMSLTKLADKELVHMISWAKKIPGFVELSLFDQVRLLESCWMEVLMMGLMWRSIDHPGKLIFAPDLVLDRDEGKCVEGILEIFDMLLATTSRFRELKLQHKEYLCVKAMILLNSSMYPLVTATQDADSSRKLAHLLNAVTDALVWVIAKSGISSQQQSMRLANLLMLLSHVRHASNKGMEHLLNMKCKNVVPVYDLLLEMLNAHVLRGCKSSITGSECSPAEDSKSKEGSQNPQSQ
# Chain of Androgen receptor (Homo sapiens) (P10275 whole entry, looked up): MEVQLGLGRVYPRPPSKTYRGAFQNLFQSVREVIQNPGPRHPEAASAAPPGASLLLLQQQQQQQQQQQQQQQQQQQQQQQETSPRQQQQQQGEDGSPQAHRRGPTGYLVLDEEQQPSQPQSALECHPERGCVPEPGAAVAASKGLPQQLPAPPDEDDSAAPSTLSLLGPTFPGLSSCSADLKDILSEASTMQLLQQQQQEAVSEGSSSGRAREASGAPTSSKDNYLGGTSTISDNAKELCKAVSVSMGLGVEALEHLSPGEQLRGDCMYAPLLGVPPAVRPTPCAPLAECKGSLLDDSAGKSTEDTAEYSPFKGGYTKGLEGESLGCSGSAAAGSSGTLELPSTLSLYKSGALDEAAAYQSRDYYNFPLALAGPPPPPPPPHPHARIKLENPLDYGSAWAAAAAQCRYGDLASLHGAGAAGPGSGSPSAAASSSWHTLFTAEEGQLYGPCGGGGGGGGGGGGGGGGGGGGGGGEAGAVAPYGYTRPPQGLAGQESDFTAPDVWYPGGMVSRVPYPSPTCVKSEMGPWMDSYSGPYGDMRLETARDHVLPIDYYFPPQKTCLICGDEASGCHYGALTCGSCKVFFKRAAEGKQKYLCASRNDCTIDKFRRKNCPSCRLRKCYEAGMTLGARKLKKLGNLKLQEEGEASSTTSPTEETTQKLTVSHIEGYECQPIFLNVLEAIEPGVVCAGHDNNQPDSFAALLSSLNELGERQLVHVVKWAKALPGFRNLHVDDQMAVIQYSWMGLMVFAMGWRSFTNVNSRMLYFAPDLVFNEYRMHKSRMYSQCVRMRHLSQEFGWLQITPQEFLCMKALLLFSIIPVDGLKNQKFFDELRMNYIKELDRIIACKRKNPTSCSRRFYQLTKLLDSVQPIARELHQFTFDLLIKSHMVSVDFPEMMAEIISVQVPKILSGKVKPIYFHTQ
# Chain of Estrogen receptor (Homo sapiens) (P03372 whole entry, looked up): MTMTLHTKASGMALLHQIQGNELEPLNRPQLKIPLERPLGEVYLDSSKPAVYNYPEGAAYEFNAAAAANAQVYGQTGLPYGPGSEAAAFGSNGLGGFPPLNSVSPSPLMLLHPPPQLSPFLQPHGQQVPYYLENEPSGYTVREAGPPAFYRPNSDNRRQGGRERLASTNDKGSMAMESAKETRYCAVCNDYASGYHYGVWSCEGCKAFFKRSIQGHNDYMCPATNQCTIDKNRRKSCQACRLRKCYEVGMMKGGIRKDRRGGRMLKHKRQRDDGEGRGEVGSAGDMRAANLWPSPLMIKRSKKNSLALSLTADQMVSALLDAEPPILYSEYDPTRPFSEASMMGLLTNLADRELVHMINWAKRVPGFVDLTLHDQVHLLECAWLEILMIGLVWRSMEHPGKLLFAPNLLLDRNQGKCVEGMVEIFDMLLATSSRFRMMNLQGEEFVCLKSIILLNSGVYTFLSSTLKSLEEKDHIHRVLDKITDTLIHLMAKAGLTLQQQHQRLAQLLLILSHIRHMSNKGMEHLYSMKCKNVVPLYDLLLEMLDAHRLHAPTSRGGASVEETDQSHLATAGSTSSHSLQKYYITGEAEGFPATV
structure (smiles),measurement,setting,value
CCC(Cc1ccccc1)(C(=O)c1ccc(N2CCOCC2)cc1)N(C)C (stereo not given),Potency,[1],inactive
same,Potency,[2],inactive
same,Potency,[3],inactive
same,Potency,[4],inactive
same,Potency,[5],inactive
same,Potency,[6],inactive
same,Potency,[7],inactive
same,Potency,[8],inactive
same,Potency,[9],inactive
same,outcome,[10],inactive
same,Potency,[11],inactive
C[C@@H]1C[C@H]2[C@@H]3CCC4=CC(=O)C=C[C@]4(C)[C@@]3(F)[C@@H](O)C[C@]2(C)[C@H]1C(=O)CO,Potency,[2],inactive
same,Potency,[3],inactive
same,Potency,[4],inactive
same,Potency,[5],inactive
same,Potency,[6],inactive
same,Potency,[7],inactive
same,Potency,[12],inactive
same,Potency,[8],inactive
same,outcome,[10],inactive
CCOC(=O)[C@@H](C)Oc1ccc(Oc2nc3ccc(Cl)cc3o2)cc1,Potency,[13],inactive
same,Potency,[3],inactive
same,Potency,[4],inactive
same,Potency,[5],inactive
same,Potency,[6],inactive
same,Potency,[12],inactive
same,Potency,[14],inactive
same,Potency,[15],inactive
same,Potency,[8],inactive
same,Potency,[16],inactive
CC(CCO)CCc1ccccc1 (stereo not given),Potency,[17],inactive
same,Potency,[1],inactive
same,Potency,[2],inactive
same,Potency,[3],inactive
same,Potency,[4],inactive
same,Potency,[5],inactive
same,Potency,[18],inactive
same,Potency,[6],inactive
same,Potency,[7],inactive
same,Potency,[12],inactive
same,Potency,[14],inactive
same,Potency,[8],inactive
same,Potency,[9],inactive
same,outcome,[10],inactive
same,Potency,[11],inactive
same,Potency,[16],inactive
C=C(C)C(=O)OCCOC(=O)CC(C)=O,Potency,[2],inactive
same,Potency,[3],inactive
same,Potency,[4],inactive
same,Potency,[5],inactive
same,Potency,[7],inactive
same,Potency,[12],inactive
same,Potency,[14],inactive
same,outcome,[10],inactive
same,Potency,[11],inactive
same,Potency,[16],inactive
COc1cc2c(N3CCN(C(=O)Nc4ccc(OC(C)C)cc4)CC3)ncnc2cc1OCCCN1CCCCC1,Potency,[17],inactive
same,Potency,[1],inactive
same,Potency,[2],inactive
same,Potency,[5],inactive
same,Potency,[14],18.8 µM (active)
same,Potency,[15],inactive
same,Potency,[8],inactive
same,Potency,[9],inactive
same,outcome,[10],inactive
same,Potency,[11],inactive
NC(=O)Nc1ccc(Cl)c(Cl)c1,Potency,[1],inactive
same,Potency,[2],inactive
same,Potency,[3],inactive
same,Potency,[4],inactive
same,Potency,[5],inactive
same,Potency,[12],inactive
same,Potency,[14],inactive
same,outcome,[10],inactive
same,Potency,[16],inactive
CN1C(=O)CC(C)(c2ccccc2)C1=O (stereo not given),Potency,[17],inactive
same,Potency,[2],inactive
same,Potency,[3],inactive
same,Potency,[4],inactive
same,Potency,[5],inactive
same,Potency,[18],inactive
same,Potency,[6],inactive
same,Potency,[12],inactive
same,Potency,[14],inactive
same,Potency,[9],inactive
same,outcome,[10],inactive
same,Potency,[11],inactive
same,Potency,[16],inactive
Brc1cc(-c2ccc(Br)c(Br)c2Br)cc(Br)c1Br,Potency,[17],inactive
same,Potency,[2],inactive
same,Potency,[3],inactive
same,Potency,[4],inactive
same,Potency,[5],inactive
same,Potency,[6],inactive
same,Potency,[12],inactive
same,Potency,[14],inactive
same,Potency,[8],inactive
same,outcome,[10],inactive
same,Potency,[11],inactive
same,Potency,[16],inactive
CCCCCCCCCCCCCCCCBr,"activity change, negative = inhibition",[17],3% [at 19 µM]
same,"activity change, negative = inhibition",[1],4.52% [at 19 µM]
same,"activity change, negative = cytotoxicity",[2],1.54% [at 19 µM]
same,"viability change, negative = cytotoxic",[3],-1.13% [at 19 µM]
same,"viability change, negative = cytotoxic",[4],-2.38% [at 19 µM]
same,activity change,[5],"-0.182% [at 18.9 µM, active compounds read high]"
same,"activity change, negative = inhibition",[18],18.7% [at 19 µM]
same,activation,[6],0.819% [at 19 µM]
same,"activity, negative = inhibition",[7],8% [at 19 µM]
same,"activity change, negative = cytotoxicity",[12],1.54% [at 19 µM]
same,"activity change, negative = cytotoxicity",[14],2.84% [at 19 µM]
same,"activity change, negative = cytotoxicity",[8],-0.0957% [at 19 µM]
same,activation,[9],-0.645% [at 19 µM]
same,cAMP activity change,[10],-0.461% [at 18.9 µM]
same,"activity change, negative = cytotoxicity",[16],0.981% [at 19 µM]
